A selection: hits, their analogues and other compounds. The true share with any hit is near 0.78%.
RGS7-Gao: human RGS7-Galphao interaction regulation. P09471. Multiplexed bead flow cytometry, RGS7-Galphao binding; actives lie on both sides. binding response (% of control), % at 10 µM. actives 0.35% (n = 220,000). AID 1439; in the data active means binding response below about 49% or above about 150%; inconclusive means no clear call, values can overlap the other calls; inactive means in between;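 further: fluorescent Galphao held in activated GDP-AlF4 state binding bead-coupled RGS7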
Target sequence (P09471 whole entry, looked up): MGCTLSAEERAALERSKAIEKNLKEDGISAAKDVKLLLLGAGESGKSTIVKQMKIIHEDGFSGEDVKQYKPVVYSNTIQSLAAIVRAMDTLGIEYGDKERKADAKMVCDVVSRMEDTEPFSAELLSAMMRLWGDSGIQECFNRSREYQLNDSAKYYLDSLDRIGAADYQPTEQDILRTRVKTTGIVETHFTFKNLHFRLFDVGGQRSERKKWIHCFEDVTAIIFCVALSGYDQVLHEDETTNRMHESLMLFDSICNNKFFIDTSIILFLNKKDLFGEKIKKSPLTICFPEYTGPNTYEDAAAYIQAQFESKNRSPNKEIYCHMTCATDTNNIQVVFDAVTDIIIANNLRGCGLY
RGS16-Gao HTS: RGS16-Galphao interaction regulator (human) | actives 0.38% (n = 220,000) | AID 1441 | binding response (% of control), % at 10 µM | bead-based flow cytometry RGS16-Galphao binding, fluorescence; actives lie on both sides;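 further: Galphao activated by GDP with aluminum fluoride before binding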
RGS4-Gao reg: human RGS4-Galphao interaction regulation; P09471; Multiplexed bead flow cytometry, RGS4-Galphao binding; actives lie on both sides; binding response (% of control), % at 10 µM; actives 0.33% (n = 220,000); AID 1415; in the data active means binding response below about 49% or above about 150%; inactive means in between;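 further: fluorescent Galphao activated with aluminum fluoride binding bead-coupled RGS4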
RGS8-Gao reg: regulators of human RGS8-Galphao interaction. P09471. multiplexed bead flow cytometry, RGS8-Galphao binding; actives lie on both sides. response (percent of control binding), % at 10 µM. actives 0.34% (n = 220,000); in the data active means response below about 60% or above about 140%; inactive means in between;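 further: Galphao activated as the GDP aluminium fluoride complex binding bead-coupled RGS8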
RGS4-Gao HTS: RGS4-Galphao interaction regulator (human); shares compounds with RGS16-Gao HTS; multiplexed bead flow cytometry, RGS–Galpha-o binding; RGS4–Galpha-o binding response, % at 10 µM; actives 99% (n = 1,600);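 further: fluorescently labeled Galpha-o bound to GDP with aluminium fluoride binding biotinylated RGS beads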
Biotin-avidin: counter-screen: compounds disrupting biotin binding to avidin beads; shares compounds with RGS16-Gao HTS; streptavidin beads, fluorescein-biotin binding, flow cytometry; inhibition, % at 10 µM; 1,700 tested, under 10 active;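 active means inhibition above 50%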;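 further: median green fluorescence of gated singlet beads compared with DMSO control wells; 0% = DMSO wells and 100% = complete loss of bead fluorescence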
RGS8-Gao confirm: RGS8-Galphao interaction regulation, single point confirmation; shares compounds with RGS16-Gao HTS; bead-based flow cytometry RGS8-Galphao binding, fluorescence; actives lie on both sides; binding response (% of control), % at 10 µM; actives 3% (n = 1,700); AID 1836; in the data active means binding response below about 72% or above about 130%; inactive means in between;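 further: Galphao activated as GDP AlF4 complex before binding bead RGS8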
RGS7-Gao confirm: confirmation of regulators of human RGS7-Galphao interaction; shares compounds with RGS16-Gao HTS; bead-based flow cytometry RGS7-Galphao binding; actives lie on both sides; response (percent of control binding), % at 10 µM; actives 7.8% (n = 1,700); in the data active means response below about 75% or above about 130%; inactive means in between;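 further: fluorescent Galphao activated with GDP and aluminum fluoride binding bead-coupled RGS7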
RGS16-Gao conf: confirmation of regulators of human RGS16-Galphao interaction; shares compounds with RGS16-Gao HTS; bead-based flow cytometry, RGS16-Galphao binding; actives lie on both sides; response (% of control binding), % at 10 µM; actives 4% (n = 1,700); AID 1838; in the data active means response below about 74% or above about 130%; inactive means in between;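 further: Galphao activated as the GDP aluminium fluoride complex binding bead-coupled RGS16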
RGS4-Gao confirm: RGS4-Galphao interaction regulation, single point confirmation; AID 1840; binding response (% of control), % at 10 µM; RGS4-Galphao binding, multiplexed bead flow cytometry; actives lie on both sides; actives 4% (n = 1,700); shares compounds with RGS16-Gao HTS; in the data active means binding response below about 74% or above about 130%; inactive means in between
RGS19-Gao single: RGS19-Galphao interaction regulation, single point confirmation; shares compounds with RGS16-Gao HTS; bead-based flow cytometry RGS19-Galphao binding; actives lie on both sides; response (percent of control binding), % at 10 µM; actives 5% (n = 1,700); in the data active means response below about 50% or above about 160%; inactive means in between;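 further: 100% = no compound control and 0% = blank background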
* marks the source's active call; other numbers are inactive results; ? = inconclusive; nt = no result shown; + = active, no number; [ ] = dose if it differs, or a comment. Unless noted, how the calls were made is not given here.

SMILES | RGS7-Gao | RGS16-Gao HTS | RGS4-Gao reg | RGS8-Gao reg | RGS4-Gao HTS | Biotin-avidin | RGS8-Gao confirm | RGS7-Gao confirm | RGS16-Gao conf | RGS4-Gao confirm | RGS19-Gao single
CCOC(=O)c1c(C)n(CC)c2ccc(OC(=O)c3ccc([N+](=O)[O-])cc3)cc12 | nt | 100 | 102 | 100 | nt | 1 | 95 | 95 | 95 | 95 | 103
OCCNc1cnc2ccccc2n1 | ? | 108 | 107 | 105 | nt | nt | nt | nt | nt | nt | nt
CC(=O)c1cccc(N(CC(=O)Nc2ccccc2F)S(C)(=O)=O)c1 | ? | 101 | 102 | 100 | nt | nt | nt | nt | nt | nt | nt
CC(C)CCN1CC(C(=O)NCCC2=CCCCC2)CC1=O (stereo not drawn) | 99 | 103 | 101 | 104 | nt | nt | nt | nt | nt | nt | nt
COc1ccccc1OCCOCCOc1c(C)cc(C)cc1Br | 106 | 227*[activator] | 110 | 122 | 110* | 2 | 97 | 96 | 98 | 99 | 93
Cn1c(CSCc2ccc(Cl)cc2)nnc1SCC(=O)Nc1nccs1 | 103 | 109 | 104 | 102 | nt | nt | nt | nt | nt | nt | nt
O=C(NCc1ccco1)/C(=C/c1cccnc1)NC(=O)c1ccco1 | 14* | 1.6* | 21* | 12* | nt | nt | nt | nt | nt | nt | nt
COc1ccccc1NS(=O)(=O)c1cc(NC(=O)c2cnccn2)ccc1N1CCOCC1 | ? | 98 | 94 | 101 | nt | nt | nt | nt | nt | nt | nt
CC1=CC(C)(C)Nc2ccccc21 | 73 | 13* | 77 | 63 | 77* | 0 | 100 | 100 | 102 | 103 | 104
CCOC(=O)C(NC(C)=O)(Nc1ccc(F)cc1)C(F)(F)F (stereo not drawn) | 205*[activator] | 119 | 138 | 99 | 138* | 2 | 103 | 108 | 104 | 106 | 106
COc1ccc(C2=CC(=O)C=CC2=O)cc1 | ? | 67 | 93 | 71 | nt | 1 | 53* | 80 | 15* | 97 | 32*
CC(=O)Nc1ncc2c(n1)CC(c1ccco1)CC2=O (stereo not drawn) | 94 | 99 | 97 | 98 | nt | nt | nt | nt | nt | nt | nt
CC(C)=CCC1=C(OCC(=O)O)C(=O)c2ccccc2C1=O | ? | 93 | 97 | 100 | nt | nt | nt | nt | nt | nt | nt
O=C(NCc1cccnc1)Nc1cccc(NC(=O)NCc2cccnc2)c1 | 102 | 103 | 102 | 100 | nt | nt | nt | nt | nt | nt | nt
CC(C)(O)C1=NOC(c2ccccc2)C1 (stereo not drawn) | 338*[activator] | 114 | 133 | 99 | 133* | 0 | 103 | 102 | 102 | 103 | 109
CC1Cc2ccccc2N1C(=S)NC(=O)C1(C)CC1(Cl)Cl (stereo not drawn) | 13* | 7.2* | 8.4* | 31* | nt | 0 | 99 | 99 | 101 | 101 | 98
Cc1ccc2nc(N(CCCN(C)C)C(=O)c3ccco3)sc2c1 | +[activator] | +[activator] | +[activator] | 237*[activator] | nt | 0 | 101 | 93 | 100 | 98 | 101
Cc1ccc(NC(=O)CSc2nnc(CN3CCOCC3)n2C)cc1C | 95 | 101 | 93 | 102 | nt | nt | nt | nt | nt | nt | nt
NS(=O)(=O)c1cc(C(=O)OCC(=O)c2ccc3c(c2)OCCO3)ccc1Cl | 179*[activator] | 100 | 106 | 102 | 106* | 0 | 103 | 89 | 101 | 96 | 79
COc1ccc(CCNC(=O)CCNC(=O)c2ccc(Cl)cc2)cc1OC | 104 | 103 | 103 | 102 | nt | nt | nt | nt | nt | nt | nt
